Most compounds without a hit are left out; they make up all but 6% or so of the library.
Tau FP inhib = qHTS for Inhibitors of Tau Fibril Formation, Fluorescence Polarization | AID 1468, 2008 | actives 0.39% (n = 280,000) | Microtubule-associated protein tau (Homo sapiens), P10636 | Potency, µM (titrated, usually from 57.7 µM), for the others: top-dose activity, negative = inhibition, actives largely listed as inhibitors | K18 P301L tau heparin fibrillization, Alexa594 FP, 6 h; further: nearly all actives have a fitted effect of over 55% in size
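K18 P301L tau (15 uM unlabeled/0.24 uM Alexa 594-labeled, final) + compound + heparin 20 uM final; 100 mM NaOAc pH 7; 6 hr 37 C; ThT 30 uM final added, 1 hr RT; FP ex 555/em 632 nm.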
PLK1 PBD inh = qHTS for Inhibitors of PLK1-PDB (polo-like kinase 1 - polo-box domain): Primary Screen; Plk1 PBD binding of FITC phosphopeptide, fluorescence polarization; Potency, µM, without a hit: max response, negative = inhibition, actives largely listed as inhibitors; actives 2.8% (n = 360,000); AID 720504, 2013; further: series mostly up to about 57 µM; nearly all actives have a fitted effect of over 65% in size
Target sequence (P53350 whole entry, looked up, the tested form may be a part): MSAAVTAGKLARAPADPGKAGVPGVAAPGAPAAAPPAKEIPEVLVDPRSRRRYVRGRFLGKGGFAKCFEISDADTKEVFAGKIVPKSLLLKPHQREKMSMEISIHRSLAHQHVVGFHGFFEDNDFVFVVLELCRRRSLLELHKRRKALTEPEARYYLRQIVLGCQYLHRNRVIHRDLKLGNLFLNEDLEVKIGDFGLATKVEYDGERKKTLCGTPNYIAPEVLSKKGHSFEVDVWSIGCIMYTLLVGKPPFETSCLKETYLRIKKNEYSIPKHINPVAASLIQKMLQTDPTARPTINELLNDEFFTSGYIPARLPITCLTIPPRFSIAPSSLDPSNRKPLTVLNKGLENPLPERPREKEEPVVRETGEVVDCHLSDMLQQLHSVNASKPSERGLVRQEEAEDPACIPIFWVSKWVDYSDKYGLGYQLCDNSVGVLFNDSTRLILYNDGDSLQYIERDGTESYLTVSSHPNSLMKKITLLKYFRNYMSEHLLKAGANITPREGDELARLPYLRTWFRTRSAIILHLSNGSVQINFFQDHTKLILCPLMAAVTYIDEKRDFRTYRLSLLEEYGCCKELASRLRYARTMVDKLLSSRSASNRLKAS
Sfp PPTase inh = qHTS Assay for Inhibitors of Bacillus subtilis Sfp phosphopantetheinyl transferase (PPTase) | 4'-phosphopantetheinyl transferase ffp (Bacillus subtilis), Q9F4F7 | Biochemical Sfp PPTase activity, qHTS | Potency, µM, inactives show largest response in the series, negative = inhibition, most hits filed as inhibitors | actives 3.5% (n = 310,000) | AID 1490, 2009;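 further: the enzyme is Sfp with the accession as filed and its product quenches rhodamine fluorescence; 0% = enzyme reaction without inhibitor and -100% = no enzyme wells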
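Sfp 15 nM + cpd, 15 min RT; start w/ rhodamine-CoA 5 uM, BHQ-2-YbbR 12.5 uM (final); 50 mM Hepes pH 7.6, 10 mM MgCl2, 0.01% NP-40, 0.01% BSA; read 525/598 nm at 0 and 30 min.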
Tau fluor cs = Counterscreen qHTS for Inhibitors of Tau Fibril Formation, Fluorescence Polarization; tau K18 P301L Alexa594 fluorescence, heparin fibrillization; Potency, µM (doses to about 57.7 µM), without a hit: top-dose activity change, negative = decrease; actives 0.93% (n = 280,000); further: nearly all actives have a fitted effect of over 55% in size
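Human K18 P301L tau (15 uM unlabeled plus 0.24 uM Alexa 594-labeled, final) in 100 mM sodium acetate pH 7 was mixed with compound and 20 uM heparin and incubated 6 hr at 37 C.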
Tau fibril ThT = qHTS for Inhibitors of Tau Fibril Formation, Thioflavin T Binding | Microtubule-associated protein tau (Homo sapiens), P10636 | recombinant tau K18 P301L, heparin-induced fibrillization, ThT fluorescence | Potency, µM (series often up to 57.4 µM), without a hit: at the highest dose activity, negative = inhibition, actives largely listed as inhibitors | actives 2.1% (n = 270,000); further: nearly all actives have a fitted effect of over 55% in size
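Fibril formation assay: tau K18 P301L at 15 uM with trace Alexa 594 label, heparin inducer 20 uM, pH 7 sodium acetate buffer, 37 C for 6 hr; endpoint ThT signal.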
VDR inh = Inhibitors of the vitamin D receptor (VDR): qHTS; AID 504847, 2011; Potency, µM, without a hit: max response, negative = inhibition, actives largely listed as inhibitors; VDR-SRC2-3 peptide fluorescence polarization, 2 h; actives 0.93% (n = 400,000); Vitamin D3 receptor (Homo sapiens), P11473
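VDR–SRC2-3 interaction, FP format. Cmpds 23 nl via pintool, brief spin, 2 h ambient incubation.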
The depositor's hits bear a star; ? = inconclusive; . = not tested or not shown; [ ] = dose if it differs, or a comment. The call rests on the fitted dose curve; in most records, active means well fitted curve in the direction sought with a large enough effect; inconclusive means small, poorly fitted or top-dose-only effect, or another doubt; inactive means no such curve, though single readings can be large; an effect the other way counts as inactive or inconclusive. Unless noted, on the % scale 0 is the no-effect control and ±100 the full control effect; potency means the concentration at half of the fitted maximal effect.

SMILES	Tau FP inhib	PLK1 PBD inh	Sfp PPTase inh	Tau fluor cs	Tau fibril ThT	VDR inh
CCc1nc2c(OCC3COc4ccccc4O3)cccn2c1N(C)C(=O)c1cccs1 (stereo not drawn)	.	-9%	.	.	.	.
CCN(CC)C(=O)c1cccc(-c2csc(C(C)(O)c3ccncc3)n2)c1 (stereo not drawn)	.	2%	.	.	.	.
CC(=O)Nc1ccc(S(=O)(=O)NCC(=O)NNC(=O)c2csc(N3CCOCC3)n2)cc1	.	21µM*	.	.	.	4%
CCCCN=C1NN=C(c2ccc(C)c(C)c2)CS1	-1%	11µM*	-25%	-22%	?	?
Cc1cc(C(=O)N/N=C/c2ccco2)n[nH]1	0%	-7%	-9%	5%	-9%	-9%
COc1ccc(Nc2nc3ccc(OC)cc3s2)cc1	-9%	-19%	-10%	14µM*[quencher]	13µM*	4%
COc1ccc(CCNC(=O)c2ccc(Cn3c(=O)c4ccccc4n(Cc4ccc(F)cc4Cl)c3=O)cc2)cc1OC	-5%	.	.	-11%	-3%	-6%
NCCCC[C@@H](C(=O)N1CCNCC1)n1cc([C@@H](N)CC(N)=O)nn1	.	-10%	.	.	.	-20%
COc1cc(/C=N/Nc2nn3cnnc3c3ccccc23)ccc1O	2%	2%	40µM*	-17%	?	-2%
CC(=O)Nc1ccc(-c2csc(NCc3ccccc3)n2)cc1	3%	-16%	-13%	-28%	?	-18%
Cc1cccc(OCC(=O)NNC(=O)c2ccc3nc[nH]c3c2)c1	.	-14%	.	.	.	5%
COc1cc(-c2nc(=S)[nH][nH]2)cc(OC)c1OC	-13%	-16%	50µM*	-10%	-12%	50µM*
CCc1ccc2oc(-c3cc(NC(=O)c4cccs4)ccc3Cl)nc2c1	13µM*	.	.	?	-8%	-11%
COc1ccc(/C=N/NC(=O)CN(c2ccc(OC)cc2)S(=O)(=O)c2ccccc2)cc1	?	27µM*	9%	?	1%	-17%
COc1ccc(CNC(=O)CCc2c(C)c3ccc(OC)c(C)c3oc2=O)cc1OC	-7%	.	.	-10%	-10%	5%
CC1=NN(Cc2ccccc2)C(=O)C1C(c1ccc(Cl)cc1)C(C#N)C#N (stereo not drawn)	6%	7.5µM*	-25%	-16%	?	40µM*
CC1(C(=O)NCc2ccccc2)CN(S(C)(=O)=O)CC(=O)N1Cc1cccs1 (stereo not drawn)	.	-17%	.	.	.	.
Cc1ccc(NC(=O)CCC(=O)NNC(=S)Nc2ccc(F)cc2)c(C)c1	.	3%	22%	.	.	6%
COc1cccc(N2CCN(c3ncnc4c3[nH]c3ccc(F)cc34)CC2C)c1 (stereo not drawn)	?	-6%	27%	18µM*[quencher]	?	1%
CON(C)C(=O)CC1(CN(Cc2ccccc2)C(=O)OC(C)(C)C)CCCCC1	.	8%	.	.	.	?
CCOC(=O)c1cnn(-c2cc(Oc3ccccc3C)ncn2)c1N	-7%	2%	50µM*	-14%	?	7%
COc1ccc(C[C@H]2CN3C(=NC[C@@H]3Cc3ccccc3)N2CCNC(=O)c2ccc(C)c(Br)c2)cc1	0%	?	32µM*	-4%	?	-33%
O=C1C(Cl)=C(N2CCCCCC2)C(=O)N1c1ccc(Br)cc1	.	-18%	-13%	.	.	-3%
Cc1cccc([C@@H]2CN(C)CCc3c2cc(O)c(O)c3Cl)c1	-2%	.	79µM*	-18%	-19%	.
O=C1NC2c3c(I)sc(I)c3C(=O)C2O1 (stereo not drawn)	.	?	.	.	.	-20%
SMILES	Tau FP inhib	PLK1 PBD inh	Sfp PPTase inh	Tau fluor cs	Tau fibril ThT	VDR inh
COc1ccc(CC(=O)N(C)CC(=O)Nc2ccccc2SC)cc1	.	24µM*	12%	.	.	?
COc1ccc(-n2c(=O)c(CCc3ccccc3)nc3cnc(OC)nc32)cc1	.	.	21%	.	.	-1%
CCn1c(SCC(=O)NC2CC2)nnc1-c1ccc(C)cc1	.	-5%	7%	.	.	3%
Fc1ccc(-c2cnn3c(-c4cccs4)ccnc23)cc1	-15%	-3%	-5%	-14%	1.4µM*	-4%
O=C(Cn1c(=O)n(Cc2nc(-c3ccccc3)no2)c(=O)c2cc3c(cc21)OCO3)Nc1ccccc1	28µM*	.	.	-27%	16%	22%
Oc1ccc(O)c(Cc2nc3ccccc3s2)c1	15%	-15%	50µM*	?	?	-17%
CCOc1ccc(C2CC(=O)n3nc(-c4ccc(C)cc4)nc3S2)cc1 (stereo not drawn)	?	.	.	-6%	-14%	-7%
O=[N+]([O-])c1ccc(-c2csc(Nc3ccccc3)n2)cc1	.	.	.	.	.	4%
Cc1[nH]n(-c2cccc3ccccc23)c(=O)c1/C=N/c1sc2c(c1C#N)CCC2	-7%	?	79µM*	-24%	?	-3%
CN(Cc1ccc(F)cc1)S(=O)(=O)c1nnc(NC(=O)c2ccc(F)cc2)s1	-7%	.	.	-13%	11%	1%
CC(C)N1CCc2c(sc(NC(=O)c3ccc4ccccc4c3)c2C(N)=O)C1	.	6%	-13%	.	.	11%
Cc1cccc(-n2c(O)c(C=Nc3ccccc3O)c3ccccc3c2=O)n1	15%	12%	?	?	?	-6%
COc1cc(Cl)c(C)cc1NC(=O)CCCN1C(=O)CCC1=O	4%	-4%	13%	-1%	0%	-14%
Cc1cc(C)cc(N2CC(C)(C)C2=O)c1	3%	-12%	?	-3%	1%	5%
O=C(O)c1ncn(Cc2ccccc2)c1C(=O)O	5%	-5%	50µM*	-1%	-3%	0%
Cc1ccc(CN2CCC(C)(Oc3cccc(Cl)c3)C2)cc1 (stereo not drawn)	.	4%	.	.	.	.
Cc1c(C(=O)N(C)CCC#N)oc2ccc(S(=O)(=O)N3CC(C)CC(C)C3)cc12 (stereo not drawn)	.	19µM*	-2%	.	.	?
CN1CCN(/C=N/c2sc3c(c2C#N)CCCCC3)CC1	7%	-9%	-1%	-18%	-16%	-10%
O=C(NCCN1CCOCC1)C1(C(F)(F)F)C/C(=C\CCO)CCCO1 (stereo not drawn)	.	.	-2%	.	.	-12%
COc1ccccc1NC(=O)NCc1ccccc1F	-2%	34µM*	12%	-9%	-8%	-12%

Source: PubChem BioAssay
